C2C12 statin: suppression of simvastatin myotoxicity; C2C12 myotubes + simvastatin, ATP luminescence, 48 h; scaled: DMSO 0, geranylgeraniol control 100; rescue of ATP level, % at 7.49 µM; 0.78% of 330,000 active; AID 602340;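 active means mean ATP rescue above about 67%, or every replicate alone reaching that limit, limit read from the data, passing the limit was not always enough; inconclusive means no clear call, values can overlap the other calls; inactive means mean under the limit and some replicate under it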;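 further: myotubes were challenged with 10 µM simvastatin during compound exposure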
TRPM1 prom inh: MITF TRPM1 promoter inhibition in SK-MEL-5 cells. 0.83% of 330,000 active. inhibition, % at 12.5 µM. SK-MEL-5 TRPM1 promoter luciferase, 24 h;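 active means mean inhibition across replicates of 60% or more, whatever share of single replicates reaches that level; inconclusive means some that reach 60%, reason not given; inactive means mean inhibition across replicates below 60%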
esBAF inh: blocks esBAF chromatin remodeling in mouse ES cells; Bmi1-luciferase knock-in reporter, 24 h; 100% = twice the neutral-well signal; reporter increase, % at 12.5 µM; 2% of 350,000 active; in the data active means activation above about 40%; inconclusive means no clear call, values can overlap the other calls;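 further: 0% = median of the plate's neutral control wells and 100% = double that signal; a rise in the Bmi1 reporter signal indicates esBAF inhibition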
MITF act: activators of MITF-driven TRPM1 promoter activity in SK-MEL-5 cells; activation, % at 12.5 µM; 0.75% of 300,000 active; AID 588334; SK-MEL-5 TRPM1-promoter luciferase, 24 h; % of positive control, neutral wells = 0;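 active means mean activation of at least 80% with every replicate also reaching 80%; inconclusive means mean reaches 80% but some replicate falls short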;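 further: 0% = neutral control wells and 100% = parthenolide positive control wells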
Wnt bcat act: activates Wnt/beta-catenin signaling in a reporter cell assay; activator, plate reader; activation, % at 9.35 µM; 1.2% of 300,000 active; AID 743398; in the data active means activation above about 30%, passing the limit was not always enough; inconclusive means no clear call, values can overlap the other calls;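 further: 0% = neutral control wells and 100% = positive control wells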
LMP1 NFkB inh: Epstein-Barr LMP1 NF-kappaB reporter inhibition; inhibition, % at 12.5 µM; 0.69% of 350,000 active; LMP1-induced NF-kappaB luciferase reporter cells, luminescence; in the data active means inhibition above about 41%; inconclusive means no clear call, values can overlap the other calls;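 further: 0% = neutral control wells and 100% = reference inhibitor control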
An asterisk follows results filed as active. Only some compounds are listed: those with a hit (about 4% of all), similar ones and a draw of the others.

`Cn1c(-c2ccccc2)c(C(=O)CCl)c2ccccc21` gave TRPM1 prom inh 92*, MITF act -92, Wnt bcat act 6 and LMP1 NFkB inh 8.
Screening CC1(C)CC(NC(=O)C2CCN(S(=O)(=O)c3ccccc3C(F)(F)F)CC2)CC(C)(C)N1 returned C2C12 statin -4, TRPM1 prom inh 4, esBAF inh -6, MITF act -5, Wnt bcat act 4 and LMP1 NFkB inh 3.
For O=C(Nc1ccc(F)cc1)NC1(C(=O)NCc2ccco2)CCCCC1 the results were C2C12 statin -4, TRPM1 prom inh -12, esBAF inh -1, MITF act 12, Wnt bcat act -3 and LMP1 NFkB inh 3.
CCC(=O)Nc1ccccc1C(=O)OCC(=O)c1ccc2ccccc2c1 was read as C2C12 statin 9, TRPM1 prom inh -8, esBAF inh 19, MITF act 8, Wnt bcat act 50* and LMP1 NFkB inh 13.
For CNc1ccc(Br)cc(C(=O)/C=C/c2cccc(Cl)c2Cl)c1=O the results were TRPM1 prom inh 81*, MITF act -80, Wnt bcat act -4 and LMP1 NFkB inh inconclusive.
For CCOc1ccc(NC(=O)COc2ccccc2)c([N+](=O)[O-])c1 the results were C2C12 statin 16, TRPM1 prom inh -124, esBAF inh 62*, MITF act 130*, Wnt bcat act 2 and LMP1 NFkB inh -17.
CC(C)C(=O)Nc1c2c(nc3c1CCC3)CCCC2 was read as C2C12 statin 8, TRPM1 prom inh 21, esBAF inh -2, MITF act -18 and LMP1 NFkB inh 5.
`CCNC(=O)C[C@@H]1C=C[C@H](NC(=O)C2CCC2)[C@H](CO)O1` gave C2C12 statin 2 and esBAF inh 2.
Cc1ccc(S(=O)(=O)Nc2ccc3c(c2)CC(=O)N([C@@H](C)CO)C[C@@H](C)[C@@H](CN(C)Cc2ccc4c(c2)OCO4)O3)cc1 was read as C2C12 statin 36 and esBAF inh 2.
Screening Cc1ccc(-n2nnnc2Sc2nc([N+](=O)[O-])nn2C)cc1 returned TRPM1 prom inh 22, MITF act -20, Wnt bcat act 1 and LMP1 NFkB inh 6.
`Cc1c(C(=O)NCC2CCCO2)oc2ccccc12` (stereo not drawn) gave C2C12 statin -3, esBAF inh -8, Wnt bcat act 0 and LMP1 NFkB inh 17.
CSc1ccccc1NC(=O)c1noc2c1CCC2 was read as TRPM1 prom inh -20, esBAF inh 48*, MITF act 19, Wnt bcat act -3 and LMP1 NFkB inh -9.
For S=c1[nH]nc(-c2ccncc2)n1/N=C/c1cn(-c2ccccc2)nc1-c1ccc(Cl)cc1 the results were Wnt bcat act 48*.
Cc1noc(C)c1-c1ccc(C(=O)Nc2cccc(NS(C)(=O)=O)c2)c2occc12 was read as C2C12 statin 13, esBAF inh 4 and Wnt bcat act 3.
`Cc1cc(C)cc(C(=O)NCCC(=O)NCc2cc(=O)n(C)c(=O)n2C)c1` gave C2C12 statin 27, TRPM1 prom inh 5, esBAF inh 1, MITF act -2, Wnt bcat act -1 and LMP1 NFkB inh 55*.
OCC1OC(n2ccc3c(NO)ncnc32)C(O)C1O (stereo not drawn) was read as TRPM1 prom inh 95*, MITF act -95, Wnt bcat act -3 and LMP1 NFkB inh 80*.
`COc1ccc(N2C(=O)c3ccccc3NC2c2ccc(OC)c(CSc3ccccn3)c2)cc1` (stereo not drawn) gave C2C12 statin -39, TRPM1 prom inh -55, esBAF inh 19, MITF act 59, Wnt bcat act 7 and LMP1 NFkB inh 0.
For O=C(Oc1ccc(Cl)cc1N1C(=O)CCC1=O)c1ccco1 the results were C2C12 statin 66*, TRPM1 prom inh -6, esBAF inh -9, MITF act 11, Wnt bcat act -5 and LMP1 NFkB inh -3.
Cc1cc(C)c(-c2nc3ccccc3s2)[nH]1 was read as C2C12 statin 8, TRPM1 prom inh -18, esBAF inh 76*, MITF act 15, Wnt bcat act 14 and LMP1 NFkB inh -43.
`C/C(=N\N=C(/N)c1nonc1N)c1ccc2c(c1)OCO2` gave C2C12 statin -6, TRPM1 prom inh -27, esBAF inh 61*, Wnt bcat act 12 and LMP1 NFkB inh -11.
O=C(CSCc1cnn(-c2ccccc2)c1-n1cccc1)NCc1cccs1 was read as C2C12 statin 121*, TRPM1 prom inh -2, esBAF inh 7, MITF act 6 and LMP1 NFkB inh -5.
`Cn1nccc1NC(=O)Nc1cccc(Cl)c1Cl` gave TRPM1 prom inh 11, Wnt bcat act 0 and LMP1 NFkB inh 10.
For CCCn1cnc2cc(NCc3cccc(OC)c3O)ccc21 the results were C2C12 statin 5, TRPM1 prom inh -43, esBAF inh 56*, MITF act 47 and LMP1 NFkB inh -22.
`COc1cc(OC)cc(-c2nc3nc(C)c(CCC(=O)O)c(C)n3n2)c1` gave C2C12 statin 117*, TRPM1 prom inh -8, esBAF inh -18, MITF act 2 and LMP1 NFkB inh 9.
Screening CCOc1ccc(NC(=O)c2ccc(F)cc2F)cc1 returned C2C12 statin 2, TRPM1 prom inh -92, esBAF inh 24, MITF act 93*, Wnt bcat act 41* and LMP1 NFkB inh -17.
`O=C(Nc1cccc2c1CCCC2)c1cc([N+](=O)[O-])ccc1Cl` gave TRPM1 prom inh -14, MITF act 13 and LMP1 NFkB inh 54*.
`COc1ccc(CNc2ccc(C)c(C)c2)cc1` gave TRPM1 prom inh -15, MITF act 15, Wnt bcat act -2 and LMP1 NFkB inh 6.
Screening O=C1Cc2ccccc2C(=O)N1OCc1ccc(Cl)cc1 returned C2C12 statin -2, TRPM1 prom inh 8, esBAF inh 13, MITF act -10, Wnt bcat act -1 and LMP1 NFkB inh -1.
`C[C@H](CO)N1C[C@H](C)[C@H](CN(C)C(=O)NC2CCCCC2)Oc2ccc(NC(=O)Cn3cnnn3)cc2C1=O` gave C2C12 statin 5 and esBAF inh -1.
For CC(=NNC(=S)N1CC2CCC(CC2)C1)c1ccccn1 the results were Wnt bcat act -2 and LMP1 NFkB inh 33.
For O=C(N/N=C/C1CCCCC1)c1cc(Cl)ccc1O the results were C2C12 statin 0, TRPM1 prom inh 17, esBAF inh -3, Wnt bcat act -2 and LMP1 NFkB inh -21.

Screening data (PubChem)
